Measurements taken from PubChem BioAssay (NCATS).
Records with an inconclusive call do not appear. Unless noted, calls follow the shape of the dose curve; as a rule, active = well fitted curve in either direction with a large enough effect (not every such curve was filed as active); inconclusive = small, poorly fitted or top-dose-only effect, or another doubt; inactive = flat fitted curve, though single readings scatter.

Assays:
[1] = AP1 Signaling Pathway (AID 357); details: ME-180 AP-1-bla reporter, EGF-induced, beta-lactamase ratio, 5 h; at 17.2 µM (top of the series) unless noted;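 also: ME-180 reporter cells stimulated with EGF at its EC50 level; % is scaled to controls: 0 for no effect and ±100 for the full control effect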
Method in brief: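 Cells are seeded overnight, exposed to compound titrations and an EC50 level of EGF for 5 hours at 37 °C, then loaded with CCF4 dye for 2.5 hours. Beta-lactamase activity under the AP-1 element is read as a blue/green ratio.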

[2] = NFAT Signaling Pathway (AID 444); details: Jurkat NFAT-bla M1, carbachol, beta-lactamase ratio, 5 h; at 17.2 µM (top of the series) unless noted;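 also: carbachol stimulus at about its EC50 of 1 µM final; % is scaled to controls: 0 for no effect and ±100 for the full control effect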
Method in brief: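 Jurkat cells carrying an NFAT-driven β-lactamase reporter and co-transfected muscarinic M1 receptor were treated with compound plus carbachol (1 uM final, an EC50 level) for 5 h at 37 °C. CCF4 loading followed for 1 h at RT; 460/530 nm ratio gave %activity.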

[3] = Stat Signaling Pathway (AID 446); details: ME-180 (cervical carcinoma) SIE beta-lactamase reporter, IL-6 stimulated, 5 h; at 17.2 µM (top of the series) unless noted;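 also: ME-180 cervical cancer cells given 40 pM IL-6 alongside compound; SIE-controlled beta-lactamase reporter measured as 460/530 nm FRET emission ratio; % is scaled to controls: 0 for no effect and ±100 for the full control effect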
Method in brief: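 Normalization used AC90 stimulation (300 pM IL-6) and AC90 inhibition (125 nM pan-JAK inhibitor at 40 pM IL-6). The underlying signal is SIE-driven beta-lactamase in ME-180 cells after 5 h IL-6 exposure with compound.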

[4] = molecular target: Glucocorticoid receptor (Homo sapiens) (UniProt P04150); assay: GR-GFP Redistribution (AID 450;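 active = compounds whose dose series gives a full or clear partial fitted curve of increased nuclear translocation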; also: potency is read from the fitted curve at half-maximal effect)
Chain of Glucocorticoid receptor (Homo sapiens) (P04150 whole entry, looked up): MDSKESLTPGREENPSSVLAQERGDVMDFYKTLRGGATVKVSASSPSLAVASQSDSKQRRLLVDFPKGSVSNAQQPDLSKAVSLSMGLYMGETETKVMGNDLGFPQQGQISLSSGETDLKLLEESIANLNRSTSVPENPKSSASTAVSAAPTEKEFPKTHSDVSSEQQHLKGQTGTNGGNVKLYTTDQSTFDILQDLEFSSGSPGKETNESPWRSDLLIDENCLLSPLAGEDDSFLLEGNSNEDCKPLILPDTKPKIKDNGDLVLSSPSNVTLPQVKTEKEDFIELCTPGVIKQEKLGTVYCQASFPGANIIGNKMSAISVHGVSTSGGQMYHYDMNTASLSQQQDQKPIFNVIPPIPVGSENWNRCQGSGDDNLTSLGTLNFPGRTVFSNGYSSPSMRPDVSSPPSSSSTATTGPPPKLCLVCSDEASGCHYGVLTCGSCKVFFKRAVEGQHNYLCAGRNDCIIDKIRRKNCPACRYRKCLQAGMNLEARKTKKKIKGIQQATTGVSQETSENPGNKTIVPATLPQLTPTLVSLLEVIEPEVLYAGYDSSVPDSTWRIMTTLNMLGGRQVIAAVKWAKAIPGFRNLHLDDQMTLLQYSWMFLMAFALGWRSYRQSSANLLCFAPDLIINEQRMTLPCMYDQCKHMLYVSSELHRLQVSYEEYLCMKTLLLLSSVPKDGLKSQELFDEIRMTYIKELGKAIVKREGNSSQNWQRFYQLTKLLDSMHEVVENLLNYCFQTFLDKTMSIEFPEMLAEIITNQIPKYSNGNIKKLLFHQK

Cn1c(OCc2ccc3c(c2)OCO3)nc2c1c(=O)n(Cc1cccc(Cl)c1)c(=O)n2C
inactive: activity change, negative = inhibition [1] -15.5% | activity change, negative = inhibition [2] 1.55% | activity, negative = inhibition [3] -6.64% | Potency [4] > 20.6 µM

CCOC(=O)COc1nc(N(C)C)nc(N(C)C)n1
inactive: activity change, negative = inhibition [1] 5.84% | activity change, negative = inhibition [2] -1.43% | activity, negative = inhibition [3] 8.42% | Potency [4] > 20.6 µM

CCc1cc2c(=O)c(-c3cscn3)coc2c(CN(C)C)c1O
inactive: activity change, negative = inhibition [1] 26.5% | activity change, negative = inhibition [2] -7.56% | activity, negative = inhibition [3] 10.5% | Potency [4] > 20.6 µM

N#C/C(=C\c1c(N2CCC(C(N)=O)CC2)nc2ccccn2c1=O)S(=O)(=O)c1ccccc1
inactive: activity change, negative = inhibition [1] -8.19% | activity change, negative = inhibition [2] 29.6% | activity, negative = inhibition [3] -1.65% | Potency [4] > 20.6 µM

CCC(=O)Nc1ccc(-c2nnc(SCC(=O)NCC3CCCO3)n2C)cc1 (stereo not given)
inactive: activity change, negative = inhibition [1] -2.29% | activity change, negative = inhibition [2] -1.98% | activity, negative = inhibition [3] 1.52% | Potency [4] > 20.6 µM

CCCCC1(C(=O)OCC)CC(CN2CCOCC2)OC1=O (stereo not given)
inactive: activity change, negative = inhibition [1] 2.64% | activity change, negative = inhibition [2] -18.1% | activity, negative = inhibition [3] 3.3% | Potency [4] > 20.6 µM

Cc1nn(CC(=O)NCCN2CCOCC2)c(=O)c2ccccc12
inactive: activity change, negative = inhibition [1] 5.98% | activity change, negative = inhibition [2] 20% | activity, negative = inhibition [3] 8.76% | Potency [4] > 20.6 µM

O=C(NCCc1ccccc1)/C(=N\O)c1ccccc1
inactive: activity change, negative = inhibition [1] -2.29% | activity change, negative = inhibition [2] 11.6% | activity, negative = inhibition [3] -3.56% | Potency [4] > 20.6 µM

CC(C)(C#N)C(C)(C)c1nn[nH]n1
inactive: activity change, negative = inhibition [1] 6.02% | activity change, negative = inhibition [2] 0.881% | activity, negative = inhibition [3] 8.72% | Potency [4] > 20.6 µM

OCCNC1=NCCN1
inactive: activity change, negative = inhibition [1] -9.49% | activity change, negative = inhibition [2] 3.37% | activity, negative = inhibition [3] 1.85% | Potency [4] > 20.6 µM

CSc1sc(C(=O)O)c2c1C(=O)CCC2
inactive: activity change, negative = inhibition [1] 12.2% | activity change, negative = inhibition [2] -0.427% | activity, negative = inhibition [3] 3.35% | Potency [4] > 20.6 µM

CCSc1nnc(N(CCC(=O)O)CCC(=O)O)s1
inactive: activity change, negative = inhibition [1] 2.21% | activity change, negative = inhibition [2] 5.3% | activity, negative = inhibition [3] -4.16% | Potency [4] > 20.6 µM

Cc1cc(C)n(-c2c(F)c(F)c(CN3CCCCC3)c(F)c2F)n1
inactive: activity change, negative = inhibition [1] -3.48% | activity change, negative = inhibition [2] -27.9% | activity, negative = inhibition [3] 5.23% | Potency [4] > 20.6 µM

CCCOC(=O)CSC1=C(C#N)C(c2ccccc2OC)C(C#N)C(=O)N1 (stereo not given)
inactive: activity change, negative = inhibition [1] -16.4% | activity change, negative = inhibition [2] 13.9% | activity, negative = inhibition [3] -22.7% | Potency [4] > 20.6 µM

COC(=O)C1=C(C)N=C2SC(C)C(=O)N2C1c1cccc(F)c1 (stereo not given)
inactive: activity change, negative = inhibition [1] -23.7% | activity change, negative = inhibition [2] -3.19% | activity, negative = inhibition [3] -1.23% | Potency [4] > 20.6 µM

O=C1c2ccccc2C(=O)N1c1ncccn1
inactive: activity change, negative = inhibition [1] 6.61% | activity change, negative = inhibition [2] -3.61% | activity, negative = inhibition [3] 9.87% | Potency [4] > 20.6 µM

COc1cc(C2C(C(=O)c3ccc(C)o3)=C(O)C(=O)N2c2cc(C)on2)cc(OC)c1OC (stereo not given)
inactive: activity change, negative = inhibition [1] 5.13% | activity change, negative = inhibition [2] -1.16% | activity, negative = inhibition [3] 2.07% | Potency [4] > 20.6 µM

Cc1cc(=O)oc2cc(OCC(=O)NCc3cccnc3)ccc12
inactive: activity change, negative = inhibition [1] 0.0607% | activity change, negative = inhibition [2] -8.13% | activity, negative = inhibition [3] -2.73% | Potency [4] > 20.6 µM

COC(=O)c1ccc(Nc2cc(C)nc(-c3ccccc3O)n2)cc1
inactive: activity change, negative = inhibition [1] 15.3% | activity change, negative = inhibition [2] -10.8% | activity, negative = inhibition [3] -5.42% | Potency [4] > 20.6 µM

CCOc1nc(Oc2cccc(C(=O)O)c2)nc(Oc2cccc(C(=O)O)c2)n1
inactive: activity change, negative = inhibition [1] 29.4% | activity change, negative = inhibition [2] 0.693% | activity, negative = inhibition [3] 8.24% | Potency [4] > 20.6 µM

c1ccc2c(c1)nc(CN1CCOCC1)n1c3ccccc3nc21
inactive: activity change, negative = inhibition [1] 25.2% | activity change, negative = inhibition [2] 25.2% | activity, negative = inhibition [3] 14.3% | Potency [4] > 20.6 µM

CCOc1ccc(-c2nc(C#N)c(NCC(C)C)o2)cc1
inactive: activity change, negative = inhibition [1] -22.8% | activity change, negative = inhibition [2] -3.57% | activity, negative = inhibition [3] -7.96% | Potency [4] > 20.6 µM

CC1(C)Cc2c(c(-c3ccccc3)nc(N3CCCC3)c2C(N)=O)CO1
inactive: activity change, negative = inhibition [1] 0.989% | activity change, negative = inhibition [2] -18.8% | activity, negative = inhibition [3] 0.41% | Potency [4] > 20.6 µM

CCN(CC)CCN1C(=O)C(=O)/C(=C(/O)c2c(C)[nH]c(C(=O)OC)c2C)C1c1cccc(OC)c1 (stereo not given)
inactive: activity change, negative = inhibition [1] 1.88% | activity change, negative = inhibition [2] 3.77% | activity, negative = inhibition [3] 5.49% | Potency [4] > 20.6 µM

Cc1cc2c(c(=O)o1)C(Cc1ccccc1)C(C#N)=C(N)O2 (stereo not given)
inactive: activity change, negative = inhibition [1] 4.23% | activity change, negative = inhibition [2] 9.9% | activity, negative = inhibition [3] -12.4% | Potency [4] > 20.6 µM
